Laboratory results as given in PubChem BioAssay (EPA / NIEHS).
Several values for one entry are separate records, joined by “and”; a condition that tells them apart may be missing. Identical values can stand only once. More than one record can exist for a structure, and the calls need not agree. Activity calls are given as the source filed them. How the source made its calls: active means hit-call score of the fitted dose curve at least 0.9, where 1 is the maximum; inactive means score below 0.9.

Key:
[1] = ATG_CRE_CIS: Attagene CIS-FACTORIAL HepG2 Assay for human cAMP Responsive Element (CRE) binding protein 3 (AID 2282926); details: HepG2 CRE cis-reporter, Attagene multiplexed mRNA; actives raise or lower the signal
How it was run: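 Readout: fluorescently labelled reporter transcripts resolved by capillary electrophoresis after RT-PCR, taken 24 h post-dosing in transfected HepG2. Endogenous transcription factor activity drives each cis-element reporter; gain or loss of signal fitted relative to DMSO control.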

[2] = ATG_DR4_LXR_CIS: Attagene CIS-FACTORIAL HepG2 Assay for human Liver X Receptor (LXR), DR4 submotif (AID 2282929); details: HepG2 Attagene DR4 cis-reporter, mRNA transcription; actives raise or lower the signal
How it was run: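 Endogenous factor activity at a DR4 cis-element is read as reporter mRNA in transiently transfected HepG2 cells. Exposure lasts 24 h; transcripts are amplified, fluorescently labelled and sized by capillary electrophoresis, with DMSO as baseline.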

[3] = ATG_AP_1_CIS: Attagene CIS-FACTORIAL HepG2 Assay for human Activator Protein 1 (AP-1) (AID 2282931); details: HepG2 Attagene cis-factorial AP-1 reporter mRNA; actives raise or lower the signal
How it was run: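 Fluorescence of labelled PCR fragments separated by capillary electrophoresis gives reporter mRNA levels. HepG2 with transfected cis-regulated reporter units, 24 h exposure; DMSO serves as baseline for bidirectional curve fits.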

[4] = target: Hepatocyte nuclear factor 3-beta (Homo sapiens) (UniProt Q9Y261); experiment: ATG_FoxA2_CIS: Attagene CIS-FACTORIAL HepG2 Assay for human Forkhead box A2 (FOXA2) (AID 2282942); details: HepG2 cis-reporter transcription factor activity, 24 h; actives raise or lower the signal
Hepatocyte nuclear factor 3-beta (Homo sapiens), sequence (Q9Y261 whole entry, looked up): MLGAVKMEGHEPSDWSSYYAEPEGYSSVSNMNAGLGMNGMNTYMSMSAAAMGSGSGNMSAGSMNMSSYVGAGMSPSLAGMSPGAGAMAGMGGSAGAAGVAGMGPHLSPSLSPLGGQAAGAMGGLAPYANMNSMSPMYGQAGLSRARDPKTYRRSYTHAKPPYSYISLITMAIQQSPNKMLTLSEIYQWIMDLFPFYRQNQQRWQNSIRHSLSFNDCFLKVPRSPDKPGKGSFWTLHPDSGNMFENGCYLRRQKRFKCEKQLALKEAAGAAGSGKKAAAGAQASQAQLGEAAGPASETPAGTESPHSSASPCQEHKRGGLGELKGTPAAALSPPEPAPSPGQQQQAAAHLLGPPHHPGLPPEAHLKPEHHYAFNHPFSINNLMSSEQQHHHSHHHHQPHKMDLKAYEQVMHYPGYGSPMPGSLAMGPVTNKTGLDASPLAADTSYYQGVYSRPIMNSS
How it was run: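 Cells: HepG2, transient multiplex reporter transfection. Exposure 24 h. Detection: reporter-specific RT-PCR, fluorescent labelling, restriction digest, capillary electrophoresis. Analysis: bidirectional curve fit, DMSO as negative control.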

[5] = target: Hypoxia-inducible factor 1-alpha (Homo sapiens) (UniProt Q16665); experiment: ATG_HIF1a_CIS: Attagene CIS-FACTORIAL HepG2 Assay for human Hypoxia Inducible Factor 1 (HIF1A) (AID 2282951); details: HepG2 Attagene cis-factorial HIF1a reporter transcription; actives raise or lower the signal
Hypoxia-inducible factor 1-alpha (Homo sapiens), sequence (Q16665 whole entry, looked up): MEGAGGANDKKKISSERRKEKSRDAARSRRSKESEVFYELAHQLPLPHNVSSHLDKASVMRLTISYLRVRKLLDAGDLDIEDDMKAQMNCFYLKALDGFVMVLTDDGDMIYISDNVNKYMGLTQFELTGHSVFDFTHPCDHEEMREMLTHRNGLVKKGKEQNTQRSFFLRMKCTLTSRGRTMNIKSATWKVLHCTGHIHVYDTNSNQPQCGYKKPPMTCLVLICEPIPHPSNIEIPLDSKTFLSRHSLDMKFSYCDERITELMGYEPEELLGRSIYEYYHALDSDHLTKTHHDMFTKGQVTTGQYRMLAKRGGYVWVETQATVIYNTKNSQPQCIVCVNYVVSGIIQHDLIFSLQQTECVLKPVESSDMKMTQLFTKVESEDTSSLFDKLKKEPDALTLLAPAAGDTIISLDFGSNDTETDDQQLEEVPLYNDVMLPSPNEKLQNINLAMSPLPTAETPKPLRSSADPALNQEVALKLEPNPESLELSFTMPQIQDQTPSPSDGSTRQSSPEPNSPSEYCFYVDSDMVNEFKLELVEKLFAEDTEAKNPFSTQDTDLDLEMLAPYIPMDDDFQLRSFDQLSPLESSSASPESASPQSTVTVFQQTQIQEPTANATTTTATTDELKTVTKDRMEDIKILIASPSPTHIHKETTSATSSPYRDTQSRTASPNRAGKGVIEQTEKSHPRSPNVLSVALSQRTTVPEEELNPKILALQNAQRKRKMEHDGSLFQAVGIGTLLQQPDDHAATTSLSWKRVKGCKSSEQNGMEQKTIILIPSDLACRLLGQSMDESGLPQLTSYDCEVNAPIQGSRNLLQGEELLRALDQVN
How it was run: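 HepG2, transient cis-reporter library, 24 h dosing. RNA → RT (oligo dT) → PCR → 6-FAM primer extension → HpaI → CE. Bidirectional curve fit vs DMSO.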

[6] = ATG_NFI_CIS: Attagene CIS-FACTORIAL HepG2 Assay for human Nuclear Factor I (NFI) (AID 2282989); details: HepG2 cis-regulatory reporter, NFI response element transcription; actives raise or lower the signal
How it was run: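 After transient transfection of HepG2 with cis-promoter reporter constructs and 24 h dosing, RNA is reverse-transcribed, amplified, 6-FAM end-labelled and HpaI-digested before capillary analysis. Bidirectional curve fitting against DMSO.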

[7] = ATG_NRF2_ARE_CIS: Attagene CIS-FACTORIAL HepG2 Assay for human Nuclear Factor Erythroid 2 Related Factor 2 (NFR2) response to Antioxidant Response Elements (ARE) (AID 2282992); details: HepG2 Attagene ARE/NRF2 reporter, transcription factor activity; actives raise or lower the signal
How it was run: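 Endogenous transcription factor activity read out as reporter transcript levels (RT-PCR plus capillary electrophoresis, fluorescence) in transiently transfected HepG2 cells. Measured at 24 h after dosing; gain or loss of signal fitted versus DMSO.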

[8] = BSK_3C_TissueFactor: BioMAP Diversity Plus: 3C Assay for Tissue Factor Biomarker Activity (AID 2282997); details: BioMAP 3C HUVEC, tissue factor biomarker readout; actives raise or lower the signal
How it was run: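 HUVEC, 3C system, 24 h post-dose; Tissue Factor by ELISA; bidirectional fit vs DMSO baseline.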

[9] = read-out: Intercellular Adhesion Molecule 1 (ICAM1), ICAM1 (gene 3383); experiment: BSK_3C_ICAM1: BioMAP Diversity Plus: 3C Assay for Intercellular Adhesion Molecule 1 (ICAM1) Biomarker Activity (AID 2283003); details: primary human endothelial cells (HUVEC); actives raise or lower the signal
How it was run: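 ELISA readout of ICAM1 in human umbilical vein endothelial cells in the 3C system, taken 24 h post-dose. Gain or loss of signal versus DMSO was fitted in both directions, with SRB total-protein staining run in parallel.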

[10] = read-out: Human Leukocyte Antigen - DR isotype (HLADR), HLA-DRA (gene 3122); experiment: BSK_3C_HLADR: BioMAP Diversity Plus: 3C Assay for Human Leukocyte Antigen - DR isotype (HLADR) Biomarker Activity (AID 2283019); details: primary human endothelial cells (HUVEC); actives raise or lower the signal
How it was run: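 HUVEC, 3C stimulation, 24 h post-dose; HLA-DR by ELISA; bidirectional curve fit vs DMSO baseline; gain or loss of signal scored.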

[11] = read-out: Matrix Metallopeptidase 1 (MMP1), MMP1 (gene 4312); experiment: BSK_BE3C_MMP1: BioMAP Diversity Plus: BE3C Assay for Matrix Metallopeptidase 1 (MMP1) Biomarker Activity (AID 2283024); details: primary human bronchial epithelial cells; actives raise or lower the signal
How it was run: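 ELISA measurement of MMP-1 after 24 h compound exposure of primary human bronchial epithelial cells. Changes in either direction fitted relative to DMSO; parallel SRB staining checked overt cytotoxicity.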

[12] = read-out: Pselectin, SELP (gene 6403); experiment: BSK_4H_Pselectin: BioMAP Diversity Plus: 4H Assay for Pselectin Biomarker Activity (AID 2283026); details: primary human endothelial cells (HUVEC); actives raise or lower the signal
How it was run: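 ELISA of surface P-selectin on HUVEC, 24 h after dosing, with parallel SRB staining (0.1% after 10% TCA fixation, 560 nm) for overt cytotoxicity. Activity fitted in both directions relative to DMSO.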

[13] = read-out: Human Leukocyte Antigen - DR isotype (HLADR), HLA-DRA (gene 3122); experiment: BSK_BE3C_HLADR: BioMAP Diversity Plus: BE3C Assay for Human Leukocyte Antigen - DR isotype (HLADR) Biomarker Activity (AID 2283032); details: primary human bronchial epithelial cells; actives raise or lower the signal
How it was run: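 Cell-surface HLA-DR ELISA readout at 24 h after dosing in the BE3C primary human lung bronchial epithelial system; gain or loss of signal against DMSO, with parallel sulforhodamine B staining of total protein for overt cytotoxicity.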

[14] = read-out: Vascular cell adhesion molecule 1 (VCAM1), VCAM1 (gene 7412); experiment: BSK_4H_VCAM1: BioMAP Diversity Plus: 4H Assay for Vascular cell adhesion molecule 1 (VCAM1) Biomarker Activity (AID 2283033); details: primary human endothelial cells (HUVEC); actives raise or lower the signal
How it was run: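 VCAM-1 ELISA read 24 h after chemical dosing of HUVEC in the BioMAP 4H system, with gain or loss of signal fitted relative to DMSO. Parallel SRB staining (560 nm) checked overt cytotoxicity.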

[15] = read-out: Interferon-gamma inducible Protein 10 (IP10), CXCL10 (gene 3627); experiment: BSK_BE3C_IP10: BioMAP Diversity Plus: BE3C Assay for Interferon-gamma inducible Protein 10 (IP10) Biomarker Activity (AID 2283034); details: primary human bronchial epithelial cells; actives raise or lower the signal
How it was run: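 IP-10 quantified by ELISA in human primary bronchial epithelial cell cultures at 24 hours post-dosing. Gain or loss of signal fitted relative to DMSO; parallel SRB staining assessed overt cytotoxicity.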

[16] = read-out: urokinase plasminogen activator (uPA), PLAU (gene 5328); experiment: BSK_BE3C_uPA: BioMAP Diversity Plus: BE3C Assay for urokinase plasminogen activator (uPA) Biomarker Activity (AID 2283038); details: primary human bronchial epithelial cells; actives raise or lower the signal
How it was run: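 ELISA read-out of uPA in human lung primary bronchial epithelial cultures, 24 h post-dosing. Gain or loss of signal fitted bidirectionally relative to DMSO baseline; cytotoxicity checked in parallel cultures via SRB total protein stain.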

[17] = read-out: Interleukin-6 (IL6), IL6 (gene 3569); experiment: BSK_CASM3C_IL6: BioMAP Diversity Plus: CASM3C Assay for Interleukin-6 (IL6) Biomarker Activity for (AID 2283040); details: primary human coronary artery smooth muscle cells; actives raise or lower the signal
[18] = read-out: Macrophage colony-stimulating factor (MCSF), CSF1 (gene 1435); experiment: BSK_CASM3C_MCSF: BioMAP Diversity Plus: CASM3C Assay for Macrophage colony-stimulating factor (MCSF) Biomarker Activity (AID 2283044); details: primary human coronary artery smooth muscle cells; actives raise or lower the signal;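 further: M-CSF protein amount quantified by ELISA after 24 h exposure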
[19] = read-out: Low-density lipoprotein receptor (LDLR), LDLR (gene 3949); experiment: BSK_CASM3C_LDLR: BioMAP Diversity Plus: CASM3C Assay for Low-density lipoprotein receptor (LDLR) Biomarker Activity (AID 2283045); details: primary human coronary artery smooth muscle cells; actives raise or lower the signal;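 further: LDLR protein level on the cell surface quantified by ELISA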
[20] = read-out: Tissue Factor, F3 (gene 2152); experiment: BSK_LPS_TissueFactor: BioMAP Diversity Plus: LPS Assay for Tissue Factor Biomarker Activity (AID 2283084); details: primary human HUVEC with PBMC; actives raise or lower the signal
How it was run: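 HUVEC/PBMC co-culture, LPS-activated; CD142 ELISA read 24 h post-dose; bidirectional curve fit vs DMSO negative control.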

Measured: AC50

C[Si](C)(C)O[Si](C)(C)O[Si](C)(C)C
inactive: [1] | [2] | [3] | [4] | [5] | [6] | [7]

COc1cc(CNC(=O)CCCC/C=C/C(C)C)ccc1O
active: [10] 20 µM and 9.23 µM | [11] 14.4 µM and 14 µM
not listed: [1] | [2] | [3] | [4] | [5] | [6] | [7]
inactive: all other assays above

CC[N+](CC)(CC(=O)Nc1c(C)cccc1C)Cc1ccccc1
inactive: all assays above

CCCN[C@H]1CCc2nc(N)sc2C1
inactive: [1] | [2] | [3] | [4] | [5] | [6] | [7]

COc1ccc2ccccc2c1
inactive: [2] | [4] | [5]

CCCCCC[C@@H](O)C/C=C\CCCCCCCC(=O)O
active: [2] 70.4 µM | [3] 71.8 µM | [4] 172 µM | [6] 153 µM | [7] 100 µM
inactive: [1] | [5]

O=[N+]([O-])c1cc(S(=O)(=O)Nc2ccccc2)ccc1Nc1ccccc1
inactive: [8] | [9] | [14] | [16] | [18] | [19] | [20]
active: [8] 34.8 µM | [10] 13.9 µM | [11] 5.29 µM and 5.21 µM | [12] 32.2 µM and 31.7 µM | [13] 31 µM and 32 µM | [14] 27.2 µM | [15] 32.4 µM and 31.9 µM | [16] 34.9 µM | [17] 20 µM and 10.3 µM | [20] 2.78 µM

CCCCCCCCCC/C=C/C1CC(=O)OC1=O (stereo not given)
active: [7] 79.8 µM | [13] 20 µM | [15] 18.4 µM
inactive: all other assays above

Oc1cccc2ccccc12
active: [7] 4.38 µM | [8] 12.1 µM | [10] 10.5 µM | [20] 6.27 µM
inactive: all other assays above

OC(C(F)(F)F)(C(F)(F)F)C(O)(C(F)(F)F)C(F)(F)F
active: [8] 23.7 µM and 22.6 µM | [9] 40.6 µM | [10] 29.4 µM and 26.4 µM | [12] 22.1 µM and 21.4 µM | [13] 48.2 µM and 45.4 µM | [14] 24.3 µM and 30 µM | [15] 42.6 µM and 43.6 µM | [16] 28.8 µM and 32.2 µM | [17] 41.2 µM | [18] 49 µM and 50.5 µM | [20] 30 µM
inactive: [9] | [11] | [17] | [19]

O=S(=O)(O)c1cccc2ccccc12
inactive: [1] | [2] | [3] | [4] | [5] | [6] | [7]

CCCCC(CC)COC(=O)C=Cc1ccc(OC)cc1 (stereo not given)
inactive: [9] | [11] | [13] | [15] | [16] | [17] | [18] | [19] | [20]
active: [8] 5.17 µM and 7.14 µM | [10] 30.4 µM and 22.1 µM | [12] 33.3 µM and 38.7 µM | [14] 5.26 µM and 3.42 µM | [20] 7.72 µM
